Assay results as given in the supplement of paper PMC7261846.
± gives the uncertainty stated by the source.

Test system: Candida albicans SNY425 biofilm
Assay: biofilm OD600 with compound plus antifungal (OD600 (absorbance)); higher = more biofilm remaining
[1] = assay detail: disruption of 24-h mature biofilm (compound + antifungal for a second 24 h)
[2] = assay detail: sustained inhibition (compound + antifungal during 90-min adherence and 24-h growth)

Row | SMILES | biofilm OD600 [1] | biofilm OD600 [2]
1 | CCN1C(=O)C=CC1=O [N-Ethylmaleimide] + OC(Cn1cncn1)(Cn1cncn1)c1ccc(F)cc1F [fluconazole] (first compound 4 µM) | 0.278 ± 0.0073 | 0.113 ± 0.011
2 | O=C(NCCCCN1CCOCC1)c1cc2ccccc2o1 + C[C@@H]1[C@H](O)[C@@H](C)/C=C/C=C/C=C/C=C/C=C/C=C/C=C/[C@H](O[C@@H]2O[C@H](C)[C@@H](O)[C@H](N)[C@@H]2O)C[C@@H]2O[C@](O)(C[C@@H](O)C[C@@H](O)[C@H](O)CC[C@@H](O)C[C@@H](O)CC(=O)O[C@H]1C)C[C@H](O)[C@H]2C(=O)O [amphotericin B] (first compound 12.5 µM) | 0.262 ± 0.0087 | 0.216 ± 0.013
3 | CC(C)CC(=O)N[C@H](C(=O)N[C@H](C(=O)N[C@@H](CC(C)C)[C@@H](O)CC(=O)N[C@@H](C)C(=O)N[C@@H](CC(C)C)[C@@H](O)CC(=O)O)C(C)C)C(C)C [Pepstatin A] + CC[C@H](C)C[C@H](C)CCCCCCCCC(=O)N[C@H]1C[C@@H](O)[C@@H](NCCN)NC(=O)[C@@H]2[C@@H](O)CCN2C(=O)[C@H]([C@H](O)CCN)NC(=O)[C@H]([C@H](O)[C@@H](O)c2ccc(O)cc2)NC(=O)[C@@H]2C[C@@H](O)CN2C(=O)[C@H]([C@@H](C)O)NC1=O [caspofungin] (first compound 12.5 µM) | 0.264 ± 0.01 | 0.18 ± 0.013
4 | Cc1c(O)cccc1C(=O)N[C@@H](CSc1ccccc1)[C@H](O)CN1C[C@H]2CCCC[C@H]2C[C@H]1C(=O)NC(C)(C)C [nelfinavir] + CC[C@H](C)C[C@H](C)CCCCCCCCC(=O)N[C@H]1C[C@@H](O)[C@@H](NCCN)NC(=O)[C@@H]2[C@@H](O)CCN2C(=O)[C@H]([C@H](O)CCN)NC(=O)[C@H]([C@H](O)[C@@H](O)c2ccc(O)cc2)NC(=O)[C@@H]2C[C@@H](O)CN2C(=O)[C@H]([C@@H](C)O)NC1=O [caspofungin] (first compound 12.5 µM) | 0.17 ± 0.0053 | 0.127 ± 0.019
